# Tau fibril FP: blocks human tau fibril formation measured by polarization; P10636; K18 P301L tau heparin fibrillization, Alexa594 FP, 6 h; Potency, µM (highest dose often 57.7 µM), without a hit: at the top dose activity, negative = inhibition, actives largely listed as inhibitors; 0.39% of 280,000 active; AID 1468; also: nearly all actives have a fitted effect of over 55% in size
#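 Steps: dispense K18 P301L tau (15 uM plus 0.24 uM Alexa 594 tracer, final) in pH 7 sodium acetate; add compound; add heparin (20 uM final); incubate 6 hr, 37 C; add ThT (30 uM final); after 1 hr ambient, read FP.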
# GoLoco inh red: inhibitors of human Gai1-RGS12 GoLoco interaction (red fluorophore) | P63096 | Gai1:RGS12 GoLoco peptide FP, rhodamine, 10 min | Potency, µM (series often up to 61.6 µM), without a hit: at the top dose activity, negative = inhibition, actives largely listed as inhibitors | 0.44% of 230,000 active | AID 880; active = well fitted inhibition curve with a large enough effect, not every such curve was filed as active; inactive = no such curve, though single readings can be large or run the other way; also: nearly all actives have a fitted effect of over 30% in size
# Tau ThT inhib: blocks human tau fibril formation measured by thioflavin T; 2.1% of 270,000 active; Potency, µM (series often up to 57.4 µM), for the others: top-dose activity, negative = inhibition, usual class: inhibitors; P10636; recombinant tau K18 P301L, heparin-induced fibrillization, ThT fluorescence; also: nearly all actives have a fitted effect of over 55% in size
#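 Fibril formation assay: tau K18 P301L at 15 uM with trace Alexa 594 label, heparin inducer 20 uM, pH 7 sodium acetate buffer, 37 C for 6 hr; endpoint ThT signal.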
# Tau fluor counter: counter-screen for tau fibril formation inhibitors. Potency, µM (highest dose often 57.7 µM), inactives show at the highest dose activity change, negative = decrease. 0.93% of 280,000 active. AID 1463. tau K18 P301L (four-repeat tau fragment) Alexa594 fluorescence, heparin fibrillization; also: nearly all actives have a fitted effect of over 55% in size
#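 Human K18 P301L tau (15 uM unlabeled plus 0.24 uM Alexa 594-labeled, final) in 100 mM sodium acetate pH 7 was mixed with compound and 20 uM heparin and incubated 6 hr at 37 C.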
# TexasRed fluor: alters Texas Red total fluorescence, flagging assay interference; Potency, µM (top dose mostly 106 µM), for the others: at the top dose fluorescence change, negative = quenching; 0.29% of 280,000 active; TRb/SRC2 Texas Red total fluorescence interference; active = well fitted curve in either direction with a large enough effect; inconclusive = small, poorly fitted or top-dose-only effect
#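 Human TRβ ligand-binding domain (0.6 uM) and Texas Red SRC2 peptide (20 nM) in Tris buffer with 1 uM T3 and 5% DMSO were incubated with pinned compound for 5 hr at ambient temperature. Total fluorescence was computed as S + 2P (555/632 nm).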
# TRb-SRC2 inh: TRbeta-SRC2 interaction inhibition. 0.065% of 280,000 active. TRbeta-SRC2 peptide binding, fluorescence polarization; receptor liganded with 1 µM T3. P10828. Potency, µM (doses to about 106 µM), inactives show top-dose activity change, negative = inhibition, usual class: inhibitors;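 also: plate controls were bound peptide for no effect and peptide without receptor for full effect; nearly all actives have a fitted effect of over 50% in size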
# Target sequence (P10828 whole entry, looked up): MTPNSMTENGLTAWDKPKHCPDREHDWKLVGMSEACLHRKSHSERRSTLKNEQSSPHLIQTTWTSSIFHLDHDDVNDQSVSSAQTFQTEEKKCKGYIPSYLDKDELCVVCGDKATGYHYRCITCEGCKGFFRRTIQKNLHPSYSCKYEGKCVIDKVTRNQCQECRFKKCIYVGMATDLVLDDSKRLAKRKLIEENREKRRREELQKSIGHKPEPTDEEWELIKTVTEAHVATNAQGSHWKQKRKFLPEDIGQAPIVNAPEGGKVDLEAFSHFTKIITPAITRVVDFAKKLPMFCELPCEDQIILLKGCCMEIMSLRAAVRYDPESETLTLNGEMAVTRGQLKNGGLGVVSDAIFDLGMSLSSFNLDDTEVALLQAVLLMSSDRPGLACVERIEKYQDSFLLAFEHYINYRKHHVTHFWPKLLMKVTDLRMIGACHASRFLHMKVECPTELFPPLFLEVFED
#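 Quantitative HTS by FP: 0.6 uM TRb LBD, 20 nM labeled SRC2 20-mer, 1 uM T3, 5% DMSO; 5 hr ambient incubation; % activity per concentration and potencies from concentration series.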
# Active calls of the source: *; u = inconclusive; x = no result shown; [ ] = remark or other dose. The list is not random: actives were taken first. Their share in the collection is about 3.1%. Unless noted, calls follow the shape of the dose curve; as a rule, active = well fitted curve in the direction sought with a large enough effect; inconclusive = small, poorly fitted or top-dose-only effect, or another doubt; inactive = no such curve, though single readings can be large; an effect the other way counts as inactive or inconclusive. Unless noted, % is scaled to controls: 0 for no effect and ±100 for the full control effect; potency is read from the fitted curve at half-maximal effect.
SMILES,Tau fibril FP,GoLoco inh red,Tau ThT inhib,Tau fluor counter,TexasRed fluor,TRb-SRC2 inh
CCn1cc(/C=C/C(=O)Nc2ccn(Cc3c(F)c(F)cc(F)c3F)n2)cn1,u,8%,22µM*,-9%,0%,6%
O=C(O)c1ccc(N/N=C/c2cccc3cccnc23)cc1,7%,22%,x,-17%,-3%,0%
Cc1cc(/C=C2/C(=O)N(C)C(=S)N2C)ccc1N1CCCC1,-3%,173%,4µM*,u,2%,-1%
CC(C(=O)Nc1ccc(OCc2ccccc2)cc1)N1CCCC1 (stereo not drawn),-4%,-2%,0%,0%,-1%,0%
O=C(CCc1ccccc1)NC(NC(=S)Nc1ccc(Br)cc1)C(Cl)(Cl)Cl (stereo not drawn),u,-8%,5%,-26%,0%,2%
CC(/C=C1\SC(=O)N(CC(=O)Nc2cccc(O)c2)C1=O)=C\c1ccccc1,16µM*,5%,-27%,6.3µM*[quencher],1%,2%
CCOc1ccc(N2CSC3=C(C#N)C(c4ccco4)CC(=O)N3C2)cc1 (stereo not drawn),u,13%,14µM*,u,-10%,1%
Cc1ccc(O)c(C(=O)/C=C/c2ccc3c(c2)OCCO3)c1,20%,0%,16µM*,-9%,-3%,2%
Cc1ccc(C#N)c(SCc2ccccc2F)n1,-10%,-2%,-8%,-23%,0%,-1%
Oc1sc(C=Nc2ccc(F)cc2)c2ccccc12,-5%,-5%,-10%,-30%,-6%,-7%
CC(/C=C1\SC(=S)N(CC(=O)O)C1=O)=C\c1ccccc1,-8%,3%,7.9µM*,-23%,-4%,14%
CC(=O)Nc1scc(C)c1-c1nc2ccccc2s1,-11%,0%,u,-23%,0%,5%
Cc1nn(CC(C)C)c(=S)[nH]c1=O,2%,5%,-2%,4%,0%,-9%
COc1ccccc1NC(=O)c1cc(C(=O)Nc2ccccc2OC)cc(N2C(=O)CCC2=O)c1,-4%,-1%,2%,6%,0%[53 µM],2%[53 µM]
Cc1cc(C=C2C(=O)c3ccccc3C2=O)c(C)n1C,-2%,-8%,11µM*,-22%,0%,9%
C=CCN1C(=O)/C(=c2\sc3nc(=O)c(Cc4ccc(OC)c(OC)c4)nn3c2=O)c2ccccc21,u,-5%,28µM*,-30%,-4%,4%
CCOC(=O)C1=C(C)OC(N)=C(C#N)C1c1ccsc1 (stereo not drawn),-13%,41%,u,-14%,3%,9%
CCC(=O)Oc1ccc(/C=C(\C#N)c2nc3ccccc3[nH]2)cc1OC,-5%,x,u,u,-24%,-13%
COc1ccc2c(c1)-c1nc(NC(=O)c3ccc(Cl)cc3)sc1CC2,-16%,x,-4%,-16%,0%,-1%
CS(=O)(=O)N(CC(=O)NCC1CCCO1)c1cccc(Cl)c1 (stereo not drawn),-3%[2.34 µM],2%,5µM*,-53%,2%,0%
Cc1[nH]n(-c2ccccc2)c(=O)c1N=Nc1nccs1,8%,12%,13µM*,-28%,-6%,-4%
Cc1cc(SCCOc2ccccc2)nc(N)n1,0%,29%,-5%,-3%,x,x
Cc1onc(-c2ccccc2Cl)c1C(=O)Nc1sc2c(c1C#N)CCC2,u,27%,28µM*,u,-3%,-10%
O=S(=O)(Nc1cc(F)ccc1F)c1ccc2[nH]c3c(c2c1)CCCC3,11%,x,-4%,11µM*[quencher],3%,2%
COc1ccc2nc(S(=O)Cc3ncc(C)c(OC)c3C)[nH]c2c1 (stereo not drawn),u,-34%,32µM*,-25%,-1%,-2%
COc1cc([N+](=O)[O-])c2ncsc2c1,6%,12%,9%,14%,0%,3%

# Assay outcomes deposited in PubChem by National Center for Advancing Translational Sciences (NCATS).
